Potency and affinity values are given separately. Records with an inconclusive call do not appear. Entries that show only a call come without a potency. Calls of active or inactive are those of the source. No rule for the calls is given here.
These compounds were tested against Cyclin-dependent kinase 5 activator 1 (Homo sapiens) + Cyclin-dependent kinase 5 (Homo sapiens) (UniProt Q15078+Q00535) (assay: CDK5/p35 kinase inhibitors, dose response, biochemical, cherry-picked samples, set 2 (AID 504545)). Settings: biochemical plate reader; series mostly up to 30 µM.
Chain of Cyclin-dependent kinase 5 activator 1 (Homo sapiens) + Cyclin-dependent kinase 5 (Homo sapiens) (Q00535 whole entry, looked up): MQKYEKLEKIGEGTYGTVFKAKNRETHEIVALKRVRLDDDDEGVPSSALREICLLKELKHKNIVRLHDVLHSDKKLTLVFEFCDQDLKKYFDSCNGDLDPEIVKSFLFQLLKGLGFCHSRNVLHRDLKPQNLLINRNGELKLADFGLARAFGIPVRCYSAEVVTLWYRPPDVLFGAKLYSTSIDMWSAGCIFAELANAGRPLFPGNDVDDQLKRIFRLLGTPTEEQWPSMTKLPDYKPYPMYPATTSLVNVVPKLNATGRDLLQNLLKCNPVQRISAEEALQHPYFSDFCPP
Chain of Cyclin-dependent kinase 5 activator 1 (Homo sapiens) + Cyclin-dependent kinase 5 (Homo sapiens) (Q15078 whole entry, looked up): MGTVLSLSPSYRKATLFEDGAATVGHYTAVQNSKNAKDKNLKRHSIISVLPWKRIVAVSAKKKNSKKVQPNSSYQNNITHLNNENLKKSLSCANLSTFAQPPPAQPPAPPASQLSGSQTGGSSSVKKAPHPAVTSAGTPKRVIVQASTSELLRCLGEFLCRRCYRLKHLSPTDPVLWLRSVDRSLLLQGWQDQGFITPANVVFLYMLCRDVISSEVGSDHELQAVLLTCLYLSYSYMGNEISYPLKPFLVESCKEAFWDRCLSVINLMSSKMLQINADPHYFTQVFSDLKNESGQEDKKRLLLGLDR
For `COc1cc2c(ccc3c4cc(OC)c(OC)cc4c[n+](C)c23)cc1O`, the outcome was “inactive”.
`NC(=O)c1c(Br)n(C2OC(CO)C(O)C2O)c2ncnc(N)c12` (centres undefined) was tested, and the outcome was “inactive”.
For `Nc1ncnc2c1ccn2[C@@H]1O[C@H](CO)[C@@H](O)[C@H]1O`, the outcome was “inactive”.
`Nc1ccc(CC2=NCCN2)cc1` was tested, and the outcome was “inactive”.

— PubChem BioAssay AID504545 (Broad Institute, 2011)
